Experimental data published in PubChem BioAssay AID504834 (National Center for Advancing Translational Sciences (NCATS), 2011).
The campaign covered roughly 320,000 compounds. About 22,000 (6.9%) were called active. About 27% were inconclusive and are not listed. The call rests on the fitted dose curve; in most records, active means well fitted inhibition curve with a large enough effect; inconclusive means small, poorly fitted or top-dose-only effect, or another doubt; inactive means no such curve, though single readings can be large or run the other way. The entries come from a sample that favours actives as a whole. Where a call stands in place of a potency, no number is given.

Test: Primary qHTS for delayed death inhibitors of the malarial parasite plastid, 96 hour incubation
Details: P. falciparum luciferase reporter growth; series mostly up to 28.7 µM
How it was run: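 Infected RBCs, 2% Hct / 0.05% parasitemia final; luciferase-reporter P. falciparum; cpd 96 h, 37 C, 5% CO2; luciferase detection reagent; luminescence.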
Potency means the concentration at half of the fitted maximal effect.

| Structure (SMILES) | Potency |
| --- | --- |
| NS(=O)(=O)c1ccc(NC(=O)/C=C/c2ccccc2Cl)cc1 | 10.4 µM (active) |
| CC1=NN(C(=O)CCc2ccccc2O)C(O)(C(F)(F)F)C1 (stereo not given) | inactive |
| CCOC(=O)Cc1csc(NC(=O)CSc2ccc(Br)cc2)n1 | 2.62 µM (active) |
| COc1ccc(C(=O)CCC(=O)Nc2ccc(Cl)cc2)cc1 | inactive |
| COc1ccc(C2=NS(=O)(=O)N(C)C(C(=O)N(C)Cc3ccccc3)=C2)cc1 | inactive |
| O=C(CN(C(=O)CNC(=O)c1cccs1)c1cccc(F)c1)NC1CCCCC1 | inactive |
| O=C(C1CC(=O)N(C2CCCCC2)C1)N1CCN(c2ccccc2)CC1 (stereo not given) | inactive |
| Cc1cc(C(=O)N/N=C\C(Br)=C\c2ccccc2)c(C)o1 | inactive |
| COc1cc(Cn2c(N)c(C(=O)NCc3ccco3)c3nc4ccccc4nc32)cc(OC)c1OC | 1.65 µM (active) |
| O=C1CCN(Cc2ccc([N+](=O)[O-])cc2)CCN1[C@H](CO)Cc1ccccc1 | inactive |
| CCOc1cc(/C=C2\C(=N)N3N=C(C)SC3=NC2=O)ccc1OCCOc1ccccc1 | inactive |
| Cc1coc2c(O)cc3c(c12)OC1(N2CCCCC2)C(=O)NCCCC31 (stereo not given) | 9.28 µM (active) |
| CC(=O)Nc1sc2c(c1C(c1cccc(F)c1)N1CCN(CCO)CC1)CCCC2 (stereo not given) | 7.38 µM (active) |
| Cc1csc(NC(=S)Nc2cccc(Cl)c2)n1 | inactive |
| CC(=O)Nc1cccc([N+](=O)[O-])c1 | inactive |
| COc1ccc(S(=O)(=O)N(C)CC(=O)N2CCCC2)cc1 | inactive |
| Cc1ccc(S(=O)(=O)N(C)c2nc3ccccc3n3c(C(C)C)nnc23)cc1 | 11.7 µM (active) |
| CC(=O)N1CCN(CC(C)(C)NS(=O)(=O)c2ccc(C)cc2)CC1 | inactive |
| O=C(/C=C/c1ccccc1Cl)Nc1ccc(S(=O)(=O)Nc2ncccn2)cc1 | inactive |
| C=CCn1c(CNS(=O)(=O)c2ccc(Br)cc2)nnc1SC | inactive |
| COc1ccc(C(=O)CN(C(=O)c2ccc(Cl)cc2)N2C(=O)c3ccccc3C2=O)cc1 | inactive |
| CC(=O)c1c(C)[nH]c(C(=O)CN2C(=O)NC(C)(C)C2=O)c1C | inactive |
| COc1cc(NS(=O)(=O)c2ccc(NC(=O)c3ccc([N+](=O)[O-])cc3)cc2)ncn1 | inactive |
| COc1ccc(OC)c(CN2CCN(C(=O)CNC(=O)c3cc(C)cc(C)c3)CC2)c1 | inactive |
| NC(=O)Cc1ccc2c(c1)[nH]c1ccccc12 | inactive |
| Nc1ccc(C(=O)NCc2ccccc2)cc1 | inactive |
| Cc1nonc1C1CCCN1C(=O)c1cc(COc2cccc(C(F)(F)F)c2)on1 (stereo not given) | inactive |
| C[C@H](NC(=O)c1ccccc1)C(=O)OCC(=O)c1c[nH]c2ccccc12 | inactive |
| COc1ccc(C(=O)n2nc(C)c(Br)c2C)cc1OC | inactive |
| CSc1nc(C)nc2c1c(=O)n(C)c(=O)n2C | inactive |
